Rows were chosen to be rich in hits. Some 2.4% of all compounds tested hit in one or more screens of this group.
Rpn11 block: blocks the human proteasome subunit Rpn11 | AID 588493 | 0.59% of 360,000 active | human 26S proteasome, Ub4-pepOG fluorescence polarization; 20S core pre-blocked with epoxomicin | inhibition, % at 20 µM | O00487;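 active = inhibition at 20 µM, scaled to each plate's controls, above about 33%, limit read from the data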
Target sequence (O00487 whole entry, looked up): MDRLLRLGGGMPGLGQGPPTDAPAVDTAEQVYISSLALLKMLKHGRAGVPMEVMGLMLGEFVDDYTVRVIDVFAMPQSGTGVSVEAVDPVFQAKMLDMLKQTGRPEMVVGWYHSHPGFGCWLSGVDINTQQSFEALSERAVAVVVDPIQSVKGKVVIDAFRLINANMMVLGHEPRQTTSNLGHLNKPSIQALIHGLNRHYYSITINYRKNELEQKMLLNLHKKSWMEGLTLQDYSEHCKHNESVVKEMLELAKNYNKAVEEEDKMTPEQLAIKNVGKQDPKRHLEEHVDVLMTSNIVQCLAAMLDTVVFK
PP5 inh: inhibitors of human protein phosphatase 5 (PP5). inhibition, % at 6.7 µM. 0.18% of 320,000 active. P53041. purified PP5c, OMFP substrate fluorescence. AID 1987;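 active = inhibition above the campaign's mean inhibition across all tested compounds plus 3 SD, cut at about 9.5% in these data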
PREPL inh: inhibitors of human prolyl oligopeptidase-like enzyme PREPL; Q4J6C6; recombinant PREPL, fluorescence polarization activity-based probe; inhibition, % at 5.96 µM; 0.68% of 320,000 active; in the data active = inhibition above about 43%
PP1 counter: counter-screen for PP5 inhibitors: inhibitors of human PP1-alpha. 0.9% of 320,000 active. inhibition, % at 6.7 µM. P62136. purified PP1alpha, OMFP fluorescence;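 active = inhibition above the mean inhibition of all tested compounds plus 3 SD, computed separately for each screening campaign, cut at about 15% in these data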
Target sequence (P62136 whole entry, looked up): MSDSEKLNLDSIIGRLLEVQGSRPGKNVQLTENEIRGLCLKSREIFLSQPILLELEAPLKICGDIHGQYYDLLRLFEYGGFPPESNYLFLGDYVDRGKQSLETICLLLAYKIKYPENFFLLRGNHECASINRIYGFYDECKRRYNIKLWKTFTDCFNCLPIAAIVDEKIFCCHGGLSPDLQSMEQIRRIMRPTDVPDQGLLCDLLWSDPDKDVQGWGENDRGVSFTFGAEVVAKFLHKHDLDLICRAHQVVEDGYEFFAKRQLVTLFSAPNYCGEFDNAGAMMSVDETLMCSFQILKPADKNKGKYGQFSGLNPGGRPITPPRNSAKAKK
NadD inh: inhibitors of Staphylococcus aureus NadD; inhibition, % at 20 µM; purified NadD enzyme, colorimetric absorbance read-out; 0.78% of 360,000 active; in the data active = inhibition above about 26%
NadD conf: confirmation of Staphylococcus aureus NadD inhibitors; inhibition, % at 20 µM; 13% of 2,000 active; purified S. aureus NadD, colorimetric enzyme assay; shares compounds with NadD inh; in the data active = inhibition mostly above about 42%, no sharp cut-off; inactive = mostly below about 42%
Of the large screens only hits and unclear results are named; the others gave an inactive call (follow-up assays come after a bar, where shown); ! = not active in a repeat.

Cc1ncc(CO)c2c1Oc1nc(-c3ccccc3)nc(SCC(=O)Nc3cccc(O)c3)c1C2	NadD inh 43 | NadD conf 39
CCCCCC(=O)Nc1nc(C)c(-c2csc(Nc3cc(Cl)ccc3OC)n2)s1	NadD inh 42 | NadD conf inactive
Nc1ccn(CC(=O)NCCc2ccccn2)c(=O)n1	none
COc1ccc2nc(N3C(=O)C(O)=C(C(=O)c4ccco4)C3c3ccc(OC)c(OC)c3)sc2c1 (stereo not drawn)	none (no result: PP5 inh, PREPL inh, PP1 counter)
N#C/C(=C\Nc1ccc2cn[nH]c2c1)c1nc(-c2ccccc2)cs1	NadD inh 35 (no result: PP5 inh, PREPL inh, PP1 counter) | NadD conf inactive
COc1ccc(-c2ccc3c(c2)S(=O)(=O)c2cccc(C(=O)NCCOc4ccccc4)c2C3=O)cc1OC	none
CCOc1ccc(CCN2C(=S)N([C@@H](Cc3ccc(O)cc3)CN3CCC[C@@H]3CN3C(=S)NC[C@@H]3CC(C)C)C[C@@H]2Cc2ccc(O)cc2)cc1	NadD inh 48.2 (no result: PP5 inh, PREPL inh, PP1 counter) | NadD conf inactive
NC(=S)N/N=C/c1ccc(-c2cc(Cl)cc(Cl)c2)o1	NadD inh 38 | NadD conf inactive
Cc1sc2nc(-c3ccc(Br)cc3)oc(=O)c2c1C	none
COc1ccc(NC(=O)c2cc(C3CCCCN3C(=O)c3cccs3)on2)c(C)c1 (stereo not drawn)	none (no result: PP5 inh, PREPL inh, PP1 counter)
CCC(=O)NC(c1cccs1)c1cc([N+](=O)[O-])c2cccnc2c1OC (stereo not drawn)	NadD inh 32.5 (no result: PP5 inh, PREPL inh, PP1 counter) | NadD conf inactive
COc1cccc(N2CC(C(=O)Nc3nnc(SCC(=O)NC4CCCC4)s3)CC2=O)c1 (stereo not drawn)	none
NC(=S)N/N=C/c1ccc(-c2ccc([N+](=O)[O-])cc2)o1	NadD inh 33 | NadD conf inactive
Nc1cc(=O)[nH]c(SCC(=O)N2CCCc3ccccc32)n1	none
Oc1ccc(C[C@@H](CN2CCCC2CN2C(=S)NC[C@@H]2Cc2ccccc2)N2C[C@H](Cc3ccccc3)N(CC3CCCCC3)C2=S)cc1 (stereo partly drawn)	NadD inh 44 (no result: Rpn11 block, PP5 inh, PREPL inh, PP1 counter) | NadD conf inactive
CCN(CC)S(=O)(=O)c1ccc(C(=O)NC(=S)N(CCO)Cc2ccccc2)cc1	none
COc1ccccc1CCC(=O)NNC(=O)c1ccccc1	none
Cc1cccc(NC(=O)c2cc(NC(=O)c3ccccc3)ccc2N2CCCCC2)c1	NadD inh 32.2 | NadD conf inactive
O=C1S/C(=C\c2ccc(O)c([N+](=O)[O-])c2)C(=O)N1c1ccccc1Cl	none
CCN1C(=O)[C@H]2[C@@H](c3ccc(-c4ccc(Cl)c(Cl)c4)c(OC)c3)N[C@@](C)(C(=O)OC)[C@H]2C1=O	none
Cc1ccc(C(=O)C[n+]2cc(-c3ccc(C)cc3)n3c2CCCCC3)cc1	none
COc1ccc(OC)c(NC(=O)CS(=O)(=O)c2ccccc2)c1	none
CCCC(=O)Nc1nc(C)c(-c2csc(Nc3cc(OC)ccc3OC)n2)s1	none
COc1ccc(CN(CC2CCC(C(=O)O)CC2)C(=S)Nc2ccc(C)c(Cl)c2)cc1 (stereo not drawn)	none
C=CCOc1ccc(C2/C(=C(\O)c3ccc4c(c3)OCCO4)C(=O)C(=O)N2CCCN2CCOCC2)cc1 (stereo not drawn)	NadD inh 44.0 | NadD conf inactive
Cn1c(SCC(=O)c2ccc(-c3ccccc3)cc2)nnc1-c1ccco1	NadD inh 32.3 | NadD conf inactive
Cc1ccc(NC(=O)CN2C(=O)S/C(=C\c3cc(C)n(C)c3C)C2=O)cc1	none
Cc1cccc(C)c1N=Nc1c(C)cc(O)cc1C	none
CCOc1ccc(CCN2C(=O)C(=O)N([C@@H](CC(C)C)CN3CCC[C@H]3CN3C(=O)C(=O)NC[C@@H]3Cc3ccccc3)C[C@@H]2Cc2ccccc2)cc1	NadD inh 34 (no result: Rpn11 block, PP5 inh, PREPL inh, PP1 counter) | NadD conf inactive
O=[N+]([O-])c1ccc2[nH]cc(S(=O)(=O)N3CCN(c4cccc(Cl)c4)CC3)c2c1	NadD inh 31 | NadD conf inactive
CCC1(c2ccccc2)NC(=O)N(CC(=O)Nc2cccnc2Cl)C1=O (stereo not drawn)	none
Cc1nn(CC(=O)NNC(=O)c2ccccc2F)c([N+](=O)[O-])c1Br	none
O=[N+]([O-])c1ccc(Nc2nc(N/N=C\c3ccc4c(c3)OCO4)nc(N3CCCCC3)n2)cc1	NadD inh 45 | NadD conf inactive
Cc1cccc(-n2nc3c(c2NC(=O)c2ccc(Br)o2)CSC3)c1	NadD inh 44 | NadD conf 65
Cc1cccc(C(=O)O/N=C(/c2ccccc2)c2ccncc2)c1	none
COc1ccc(-c2csc(NC(=O)CSc3nc(C)nc4sc(C(=O)O)c(C)c34)n2)cc1	NadD inh 30 | NadD conf inactive
Oc1ccc(C[C@H]2CNC(=S)N2CC2CCCN2C[C@H](Cc2ccccc2)N2C[C@H](Cc3ccc(O)cc3)N(CC3CCCCC3)C2=S)cc1 (stereo partly drawn)	NadD inh 53 (no result: PP5 inh, PREPL inh, PP1 counter) | NadD conf inactive
CSc1ccc(/C=C/C(=O)OCC(=O)c2ccc[nH]2)cc1	none
COc1ccc(/C=C/C(=O)NCC(=O)N/N=C/c2cc(Br)ccc2OCc2ccccc2)cc1	NadD inh 28 | NadD conf inactive
CC(C)C[C@@H](CN1CCC[C@@H]1CN1C(=S)NC[C@@H]1Cc1ccc(O)cc1)N1C[C@H](Cc2ccc(O)cc2)N(CC2CCCCCC2)C1=S	NadD inh 44 (no result: PP5 inh, PREPL inh, PP1 counter) | NadD conf inactive
CCCCOc1cccc(C2/C(=C(\O)c3ccc4c(c3)OCCO4)C(=O)C(=O)N2CCN2CCOCC2)c1 (stereo not drawn)	NadD inh 46.6 | NadD conf inactive
Cc1cc2nc(-c3ccccc3)c(Cc3cccc(Cl)c3)n2c(C)c1Br	NadD inh 38 (no result: Rpn11 block, PP5 inh, PREPL inh, PP1 counter) | NadD conf inactive
C#CCNC(=O)C[C@@H]1C[C@@]2(C(=O)OCC)CCCC=C2N(CCCCCCCC)C1=O	none (no result: Rpn11 block, PP5 inh, PREPL inh, PP1 counter)
O=C(N/N=C/c1ccc([N+](=O)[O-])o1)c1cn(-c2ccccc2)nc1-c1ccccc1	NadD inh 31 | NadD conf inactive
Cc1ccc(-n2[nH]c(C)c(C=Nc3ccc(S(=O)(=O)Nc4nccs4)cc3)c2=O)cc1C	NadD inh 42 | NadD conf 52
CCOC(=O)C1=CN(Cc2cccc(F)c2)S(=O)(=O)N(CC)C1c1ccccc1 (stereo not drawn)	none (no result: PP5 inh, PREPL inh, PP1 counter)
CCOC(=O)C1CCCN(C(=O)c2cc(C)n(C(C)(C)C)n2)CC1 (stereo not drawn)	none (no result: PP5 inh, PREPL inh, PP1 counter)
O=C(Nc1ccc(Cl)c(Cl)c1)Nc1ccc([N+](=O)[O-])cn1	NadD inh 34 | NadD conf inactive

Screening data: PubChem BioAssay, several laboratories
